Compound activity as filed in PubChem.
MazEF act = activators of E. coli MazEF toxin-antitoxin RNase; P0AE70; FAM/BHQ RNA-DNA oligo cleavage fluorescence, 5 h; activation, % at 20 µM; 350,000 tested, 0.32% active; AID 504720; in the data active = activation above about 50%
Bead autofluor = counter-screen for toxin protease inhibitors: compound fluorescence; AID 624483; compound autofluorescence counterscreen, microsphere flow cytometry; hits give high values; fluorescence intensity (test concentration not listed); 360,000 tested, 3.1% active; in the data active = fluorescence intensity above about 16000; inconclusive = no clear call, values can overlap the other calls
Anthrax LF inh2 = blocks Bacillus anthracis lethal factor protease; 360,000 tested, 0.12% active; P15917; inhibition, % at 10 µM; multiplex microsphere protease cleavage assay, LF; AID 588501; note: plate controls were buffer without enzyme for full effect and enzyme alone for no effect
BoNT-A LC inh2 = blocks Botulinum neurotoxin A light chain protease | multiplex microsphere protease substrate cleavage, flow cytometry | inhibition, % at 10 µM | 360,000 tested, 0.17% active | AID 588499; note: plate controls were buffer without enzyme for full effect and enzyme alone for no effect
BoNT-F LC inh = blocks Botulinum neurotoxin F light chain protease | Multiplex microsphere protease cleavage assay, flow cytometry | inhibition, % at 10 µM | 360,000 tested, 0.22% active; in the data active = inhibition above about 35%, passing the limit was not always enough; inconclusive = no clear call, values can overlap the other calls; note: plate controls were buffer without enzyme for full effect and enzyme alone for no effect
Numbers without * were called inactive; ? = inconclusive; . = not tested or not shown; ! = repeats disagree. A selection: hits, their analogues and other compounds. The true share with any hit is near 3.6%. Cut-off read from the data, not from the text of the source, unless noted: active = inhibition above about 30%; inconclusive = no clear call, values can overlap the other calls; inactive = below that.

SMILES	MazEF act	Bead autofluor	Anthrax LF inh2	BoNT-A LC inh2	BoNT-F LC inh
COc1ccccc1CN(Cc1cc2cc3c(cc2[nH]c1=O)OCCO3)Cc1nnnn1Cc1ccco1	5	23267*	-4	0	-5
O=C(OC1CO[C@H]2O[C@@H]1[C@H](OC(=O)c1ccccc1)[C@H]2OC(=O)c1ccccc1)c1ccccc1 (some centres undefined)	-7	3809	-15	-4	?
CCCCN1CC[C@H]2C=CC[C@@H](C(=O)N3CCOCC3)[C@H]2C1=O	3	3607	-7	-1	1
Cc1ccc(S(=O)(=O)NCCCCCC(=O)N(C)C)cc1	9	19200*	-3	1	2
Cc1ccccc1C(=O)NNC(=O)/C=C\C(=O)O	-3	4008	-4	-1	-2
COc1ccc(-n2c(SCC(N)=O)nnc2-c2ccccc2F)cc1	-5	16562*	0	0	-2
C=CCN(CC=C)c1cnn(-c2nc3ccccc3[nH]2)c(=O)c1Cl	4	21324*	-2	-3	-2
CCN1CCN(S(=O)(=O)c2cc(OC)ccc2OC)CC1	0	24223*	-1	0	-3
O=C(Nc1ccn(Cc2c(F)c(F)cc(F)c2F)n1)c1ccc(COc2cc(Cl)ccc2Cl)o1	-7	22103*	-2	3	4
O=C(COC(=O)c1ccc2ccccc2n1)Nc1ncc(C(F)(F)F)cc1Cl	1	22793*	3	-1	2
CCc1nc2ccc(C(=O)NCc3ccc(OC)cc3)cn2c1N(C)C(=O)Cc1ccccc1	.	3799	-8	0	-4
CC(C)OC(=O)CSc1nnc(Cc2ccccc2)n1C	2	16479*	-1	-1	-2
CC1(C(=O)NCc2cccnc2)CCN1C(=O)Cc1cccs1 (centres undefined)	.	3645	-2	0	-1
O=C(CCC(=O)OCC(=O)c1cccc([N+](=O)[O-])c1)Nc1ccccc1Cl	5	25045*	-2	-4	-7
CCC1(C)Cc2c(sc3c2c(=O)n(C)c2nnc(SCC(=O)c4ccccc4)n32)CO1 (centres undefined)	3	20408*	2	5	11
O=C(COc1cccc(C(F)(F)F)c1)Nc1ccc(S(=O)(=O)N2CCCC2)cc1	0	25851*	-4	-5	-10
Cc1cccc(-c2nnc3sc(-c4ccccc4)nn23)c1	36	9581	-3	1	8
CC(C)NC(=O)CSc1nc2ccccc2n1-c1ccccc1	-2	22704*	1	0	-2
CCOC(=O)C1=C(C)OC(N)=C(C#N)C12C(=O)N(C)c1ccccc12 (centres undefined)	63*	2706	-5	0	0
CCOC(=O)N1CCN(C(=O)c2ccc3c(=O)n(Cc4ccccc4OC)c(=S)[nH]c3c2)CC1	4	16581*	-3	0	0
CN(C)c1ccc(C2NCCS2)cc1 (centres undefined)	4	22912*	-4	0	-3
O=c1c(-c2ccc(Br)cc2)[n+]([O-])c2ccccc2n1OCc1ccccn1	4	4625	-3	-1	-10
CCOC(=O)c1ccc(S(=O)(=O)N2CCN(C(=O)c3ccccn3)CC2)cc1	4	3943	-2	-1	-10
CCC(C)NC(=O)CCNS(=O)(=O)c1ccc(Br)cc1 (centres undefined)	0	21722*	-4	4	2
CCCCCN1CN(S(=O)(=O)c2cccs2)c2nc3ccccc3nc21	-5	4429	-4	0	-7
SMILES	MazEF act	Bead autofluor	Anthrax LF inh2	BoNT-A LC inh2	BoNT-F LC inh
Cc1ccc(S(=O)(=O)Cn2cnnn2)cc1	-6	24828*	0	-3	-2
Cn1c(=O)c2[nH]c(-c3cccnc3)nc2n(C)c1=O	6	21912*	-2	1	0
COCC(=O)Nc1ccc(S(=O)(=O)NCCc2ccccc2)cc1	7	16357*	-1	0	-2
Cc1ccc2cc(C)c(N3CCN(c4ccccn4)CC3)nc2c1	-11	23535*	-4	0	-3
CCOC(=O)c1ccc(-c2ccc(/C=C(\C#N)C(=O)NCC3CCCO3)o2)cc1 (centres undefined)	-3	22009*	1	1	-2
COc1ccc(C(CNC(=O)c2cccc(S(=O)(=O)Nc3ccccc3OC)c2)N2CCCCC2)cc1 (centres undefined)	4	7054	-3	-3	5
O=C(CCc1ccccc1)NCCCN1CCOCC1	2	3514	-1	1	8
Cc1nnc(Sc2c(N)n(C)c(=O)n(C)c2=O)s1	-9	20250*	-7	0	-3
O=C(COC(=O)COc1cccc(Br)c1)Nc1ccc(F)cc1F	4	8505	-2	-2	-4
C=CCOc1ccccc1/C=C/C(=O)O	6	22958*	-3	-2	1
Cc1cc(C)nc(SCC(=O)Nc2ncc3c(n2)CC(C)(C)CC3=O)n1	5	20783*	0	-1	-3
CCOC(=O)C1CCCN(CC(O)COC(c2ccccc2)c2ccccc2)C1 (centres undefined)	0	4886	2	1	3
CN1CCN(S(=O)(=O)c2cccc(C(=O)Nc3nc(-c4ccccc4)cs3)c2)CC1	-2	23294*	-10	-1	-2
CCOc1ccc(NC(=O)N(CCN2CCOCC2)Cc2ccc3c(c2)CCCN3CC)cc1	8	3657	-3	0	-10
CC(C)[C@H](NC(=O)c1ccccc1)C(=O)OCC(=O)Nc1ncc(Cl)cc1Cl	-1	4015	4	0	-4
CCc1ccc(C(O)c2ncc(-c3ccccc3Cl)[nH]2)cc1 (centres undefined)	.	3779	-1	0	-7
O=C(NCCc1ccc(F)cc1)N[C@@H](Cc1ccccc1)C(=O)O	3	4239	5	-4	-24
Cc1ccc(C(=O)Nc2cccc(C(=O)N3CCN(C)CC3)c2)cc1	9	8113	5	0	1
COc1ccc(CNS(=O)(=O)c2cc(CN3C(=O)c4cccnc4C3=O)ccc2OC)cc1	-3	5189	0	-1	2
Cc1oc2c(c1C(=O)c1ccc(Cl)cc1)C(=O)C(=O)c1ccccc1-2	5	1961	21	30*	13
CC(=O)Nc1ccc(Nc2ncnc3c2cnn3-c2ccc(C)cc2C)cc1	3	?	?	1	?
O=c1[nH][nH]c(=O)c2c1[nH]c(=S)n2Cc1ccccc1	12	2979	5	0	-4
COc1ccc(N2CCN(C(=O)CN=C3NS(=O)(=O)C(c4ccc(C)cc4)=C3C)CC2)cc1	5	17288*	0	-3	-1
Cc1ccc(S(=O)(=O)NC(CC(=O)O)c2ccco2)cc1 (centres undefined)	-1	16531*	-5	?	-2
COCCN(C(=O)c1ccc(N2C(=O)c3ccccc3C2=O)cc1)c1c(N)n(CC(C)C)c(=O)[nH]c1=O	-11	?	6	4	8
Cc1ccc(-c2csc(N)n2)s1	0	20327*	0	-2	-1
